D3 antag – D3 dopamine receptor (human) antagonism. max response, negative = inhibition, %. D3R cells, DiscoveRx beta-arrestin luminescence, antagonist mode; active compounds read low. AID 652054. 2.5% of 360,000 active. P35462; in the data active = max response below about -50%; inconclusive = no clear call, values can overlap the other calls; also: % is scaled to controls: 0 for no effect and ±100 for the full control effect
Target sequence (P35462 whole entry, looked up): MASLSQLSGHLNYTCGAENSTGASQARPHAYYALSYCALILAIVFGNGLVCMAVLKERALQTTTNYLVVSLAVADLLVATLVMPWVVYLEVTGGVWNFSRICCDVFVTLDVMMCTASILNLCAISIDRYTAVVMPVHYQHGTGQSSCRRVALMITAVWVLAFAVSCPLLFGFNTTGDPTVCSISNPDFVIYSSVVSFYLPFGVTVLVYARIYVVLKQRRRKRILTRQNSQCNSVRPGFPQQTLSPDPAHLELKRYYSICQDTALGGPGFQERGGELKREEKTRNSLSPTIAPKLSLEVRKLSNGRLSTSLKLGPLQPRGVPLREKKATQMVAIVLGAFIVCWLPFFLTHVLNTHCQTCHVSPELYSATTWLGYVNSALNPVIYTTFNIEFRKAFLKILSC
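Cells expressing the human receptor were seeded at 1500 cells/well, incubated overnight at 37 degrees C in 5% CO2, then exposed to library compounds with dopamine controls for 90 minutes at 37 degrees C before luminescent detection.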
a7 integrin act – activators of alpha7 integrin expression for muscular dystrophy; AID 624291; alpha7betagal myoblasts, beta-gal FDG fluorescence, 48 h; 0.064% of 350,000 active; Potency, µM (titrated, usually from 38.3 µM), for inactives: at the top dose activation, most hits filed as activators; active = well fitted activation curve with a large enough effect; inconclusive = small, poorly fitted or top-dose-only effect; inactive = no such curve, though single readings can be large or run the other way;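 also: potency is read from the fitted curve at half-maximal effect; 100% = response of the positive control SU9516; nearly all actives have a fitted effect of over 60% in size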
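Alpha7betagal+/- myoblasts (passage 13) were plated 16-24 hr, then exposed to compounds (1:260 dilution of DMSO stock) for 48 hours at 37C. After MPER lysis, β-galactosidase reporter activity was read as FDG fluorescence (ex 480/em 540) after 30 minutes.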
DRD3 agonist – activates the human D3 dopamine receptor | P35462 | D3R DiscoveRx beta-arrestin cells, luminescence, 90 min | max activation, % | 0.58% of 410,000 active | AID 652048; in the data active = max activation above about 30%; also: 0% is about no effect
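Cells at 1500/well, incubated overnight, then treated with pinned compounds (dopamine as control) for 90 min at 37 degrees C. DiscoveRx reagent added for 30 - 60 minutes at room temperature; luminescence read.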
An asterisk follows results filed as active; ? = inconclusive; . = not tested or not shown; [ ] = another dose, or the depositor's remark. An excerpt weighted towards active compounds, which were near 2.9% of everything screened.

SMILES	D3 antag	a7 integrin act	DRD3 agonist
CCCCN1CCC(CN2C(=O)C(=O)NC[C@@H]2Cc2ccccc2)CC1	-20	0%	-25
Clc1ccc(C2CC(c3ccccc3)Nc3ncnn32)cc1 (centres undefined)	-22	-5%	-7
COc1ccc(C2c3sc(=O)[nH]c3SC3C(=O)N(c4ccccc4)C(=O)C32)cc1 (centres undefined)	-26	-8%	-7
CN(C)c1ccc(/C=C(/C#N)C(=O)NCc2ccccc2)o1	-88*	-7%	-17
CCC(=O)Nc1cc(NC(=O)CSc2ncc(-c3ccc(F)cc3)n2Cc2ccco2)ccc1C	-60*	18%	1
CC(=O)Nc1ccc(C(=O)NCCCSc2ccccc2)cc1	-7	-14%	-1
CN(Cc1ccccc1)CC(O)COc1ccc(CNCc2nccn2C)cc1 (centres undefined)	-22	-47%	-2
COc1cc(/C=C/C(=O)c2ccc(NS(=O)(=O)c3ccc(C)cc3)cc2)cc(OC)c1O	-18	-54%	-7
O=[N+]([O-])c1cccc(CN2CCN(c3cccc4[nH]ccc34)CC2)c1	-97*	-6%	-6
C=C[C@]1(C)C=C2CC[C@H]3[C@@](C)(CCC[C@@]3(C)C(=O)O)[C@@H]2CC1	8	23%	-3
COc1ccccc1CNC(=O)c1cccc(S(=O)(=O)N2CCN(c3ccc(F)cc3)CC2)c1	2	-24%	5
COc1ccc(CNc2nc3ccccc3n2C(C)C)cc1	-20	5%	-9
O=C1C2CCCN2C(=O)N1CCCCN1CCN(c2ccccc2)CC1 (centres undefined)	-24	2%	30
CC12CCC(C(N)=O)(C1Br)C2(C)C (centres undefined)	-5	14%	0
O=C(OCCN1CCCCC1)c1ccccc1Br	-22	22%	-22
CCOc1ccc(C(=O)NCC(=O)OCc2c(C)noc2C)cc1OCC	0	-12%	-6
CSCC(=O)N1CCCC(N2CCN(c3cccc(C(F)(F)F)c3)CC2)C1 (centres undefined)	5	14%	-6
COc1cc2c(-c3ccccc3Cl)nc3c(c(C)nn3-c3ccccc3)c2cc1OC	.	.	59*
O=C(NCc1nnnn1-c1ccc(F)cc1)c1ccc2ccccc2c1	13	5%	1
Cc1nn(Cc2ccc(F)cc2)c2sc(C(=O)Nc3nccs3)cc12	?	27%	8
CCOc1ccc(S(=O)(=O)Nc2ccccc2SC)cc1	-65*	11%[7.66 µM]	-17
CCC(C)c1ccc(OCCCCN2CCOCC2)cc1 (centres undefined)	-65*	-16%	-6
O=[N+]([O-])c1cccc(NC(=S)N2CCN(S(=O)(=O)c3ccccc3)CC2)c1	-22	?	-27
Fc1ccc2cnc(-c3ccccc3)c(-c3cc(C(F)(F)F)cc(C(F)(F)F)c3)c2c1	-20	0%	2
CCOc1ccc(CCNC(=O)c2cc(C)nc3c2c(C)nn3-c2cccc(F)c2)cc1	.	.	63*
SMILES	D3 antag	a7 integrin act	DRD3 agonist
CC1(C)CCCC2=C1CC1C(=O)N(O)C(=O)C1C2 (centres undefined)	-2	18%	2
O=C(c1ccc(F)cc1)C(CCCCCC(CN1CCOCC1)C(=O)c1ccc(F)cc1)CN1CCOCC1 (centres undefined)	-58*	-62%	-13
COc1cccc(-n2nnc3c(=O)n(Cc4ccc(Br)cc4)cnc32)c1	16	3%	2
CCN1CCCC1CNC(=O)C(=O)Nc1ccc(OC)cc1 (centres undefined)	-6	0%	3
O=C(Oc1c(CN2CCOCC2)cc(Cl)c2cccnc12)c1ccc(F)cc1	-61*	-65%	-24
CS(=O)(=O)c1ccc(Cl)c(NC(=O)CSc2nncn2-c2ccccc2)c1	5	13µM*	-13
CCCNC(=O)C1(C)CCCN(Cc2csc3ccccc23)C1 (centres undefined)	-53*	.	-10
CCc1cccc(NC(=O)COC(=O)c2cn(CC)c3nc(C)ccc3c2=O)c1	.	.	-1
COc1ccccc1N1CCN(CC(O)c2c(C)[nH]c3ccccc23)CC1 (centres undefined)	-79*	-34%	-6
CCN1CCN(c2ncnc3c2c(-c2ccccc2)cn3-c2ccc(F)cc2)CC1	-55*	-9%	-21
CCc1cc2c(=O)c(-c3cnn(-c4ccccc4)c3)c(C)oc2c(CN2CCCCC2)c1O	1	-28%	37*
CCn1cc(SCC(=O)Nc2cc(C)on2)c2ccccc21	-89*	4%	1

Compound activity from PubChem BioAssay.
